Experimental data reported in PubChem BioAssay (NCI).
The panel holds about 83,000 compounds, 20% with a hit somewhere; the sample as a whole holds those more often.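 48-hour exposure, single concentration, 96-well plates; percent growth endpoint where 0 means no net growth. Active: below 10.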 The source made the active and inactive calls.

How the values were obtained:
Experiment in all cases: NCI-60 one-dose screen, 48 h (100 = growth as untreated, 0 = no growth, -100 = all killed)
Conditions in all cases: 10 µM unless noted
HCT-15 colon = tested on: HCT-15 colon
HT29 colon = tested on: HT29 colon
SNB-75 CNS = tested on: SNB-75 CNS
SNB-19 CNS = tested on: SNB-19 CNS
U251 CNS = tested on: U251 CNS
PC-3 prostate = tested on: PC-3 prostate
SK-MEL-5 melanoma = tested on: SK-MEL-5 melanoma
UACC-62 melanoma = tested on: UACC-62 melanoma
LOX IMVI melanoma = tested on: LOX IMVI melanoma
SK-MEL-28 melanoma = tested on: SK-MEL-28 melanoma
SK-MEL-2 melanoma = tested on: SK-MEL-2 melanoma
EKVX NSCLC = tested on: EKVX NSCLC
SN12C renal = tested on: SN12C renal
UO-31 renal = tested on: UO-31 renal
TK-10 renal = tested on: TK-10 renal
ACHN renal = tested on: ACHN renal
CAKI-1 renal = tested on: CAKI-1 renal
A498 renal = tested on: A498 renal
CCRF-CEM leukemia = tested on: CCRF-CEM leukemia
MOLT-4 leukemia = tested on: MOLT-4 leukemia

Measured: growth

Cc1ccc(/C=C/C(=O)c2ccc(N)cc2)c(C)c1
active: LOX IMVI melanoma -91.5% | SN12C renal 4.51% | CCRF-CEM leukemia -45.3% | MOLT-4 leukemia -41.1%
inactive: HCT-15 colon 18.6% | HT29 colon 60.9% | SNB-75 CNS 97.8% | SNB-19 CNS 85.7% | U251 CNS 54.1% | PC-3 prostate 91.6% | SK-MEL-5 melanoma 96% | UACC-62 melanoma 86.8% | SK-MEL-28 melanoma 105% | SK-MEL-2 melanoma 99% | EKVX NSCLC 109% | UO-31 renal 11.7% | TK-10 renal 106% | ACHN renal 39.3% | CAKI-1 renal 84.1% | A498 renal 97.3%

O=C(N/N=C/c1ccc(O)c(O)c1)c1sc2ccccc2c1Cl
inactive: HCT-15 colon 33.9% | HT29 colon 105% | SNB-75 CNS 83.2% | SNB-19 CNS 59.4% | U251 CNS 59.2% | PC-3 prostate 66.6% | SK-MEL-5 melanoma 81.8% | UACC-62 melanoma 73.8% | LOX IMVI melanoma 68.7% | SK-MEL-28 melanoma 56.8% | EKVX NSCLC 98.3% | SN12C renal 77.1% | UO-31 renal 61% | TK-10 renal 109% | ACHN renal 62.9% | CAKI-1 renal 84.7% | A498 renal 71.4% | CCRF-CEM leukemia 14.1% | MOLT-4 leukemia 43.7%
active: SK-MEL-2 melanoma -13.4%

C#CCn1cc(C=C2C(=O)NC(=S)NC2=O)c2cc(Cl)ccc21
inactive: HT29 colon 13.6% | SNB-75 CNS 43.9% | SNB-19 CNS 13.2% | SK-MEL-5 melanoma 40.8% | SK-MEL-2 melanoma 89.1% | EKVX NSCLC 67.2% | TK-10 renal 16.1%
active: HCT-15 colon -23% | U251 CNS 3.31% | PC-3 prostate 8.39% | UACC-62 melanoma 1.1% | LOX IMVI melanoma -46.1% | SK-MEL-28 melanoma -26.5% | SN12C renal -34.9% | UO-31 renal -73.4% | ACHN renal -25.2% | CAKI-1 renal 9.84% | A498 renal -1.83% | CCRF-CEM leukemia 0.645% | MOLT-4 leukemia 5.59%

Cc1ccc(C2CC(c3cccc(Nc4ccncc4)c3)=NN2c2ccc(Cl)cc2)cc1 (stereo not given)
active: HCT-15 colon -88.2% | HT29 colon -58% | SNB-75 CNS -89.9% | SNB-19 CNS -90.2% | U251 CNS -52.2% | PC-3 prostate -83.4% | SK-MEL-5 melanoma -93% | UACC-62 melanoma -98.3% | LOX IMVI melanoma -96.5% | SK-MEL-28 melanoma -97.7% | SK-MEL-2 melanoma -74.8% | EKVX NSCLC -85.1% | SN12C renal -95.8% | UO-31 renal -99.4% | TK-10 renal -80.9% | ACHN renal -100% | CAKI-1 renal -94.7% | A498 renal -93.8% | CCRF-CEM leukemia -30.8% | MOLT-4 leukemia -32.8%

COc1ccc(Cn2nc(-c3cc(OC)c(OC)c(OC)c3)c3c2CCc2cnoc2-3)cc1OC
inactive: HCT-15 colon 53.1% | HT29 colon 22% | SNB-75 CNS 37.8% | SNB-19 CNS 65.4% | U251 CNS 62.1% | PC-3 prostate 65% | SK-MEL-5 melanoma 38.7% | UACC-62 melanoma 51.1% | LOX IMVI melanoma 47% | SK-MEL-28 melanoma 64.9% | SK-MEL-2 melanoma 38% | EKVX NSCLC 77.7% | SN12C renal 60.6% | UO-31 renal 32.7% | TK-10 renal 72.5% | ACHN renal 74.9% | CAKI-1 renal 50.3% | A498 renal 42.1% | CCRF-CEM leukemia 55.6% | MOLT-4 leukemia 36.2%

CC[C@@]12C=CCN3CC[C@]4(c5cc(NC(=O)COc6cc(OCC(=O)Nc7cc8c(cc7OC)N(C)[C@H]7[C@@](O)(C(=O)OC)[C@H](OC(C)=O)[C@]9(CC)C=CCN%10CC[C@]87[C@@H]%109)cc7oc(-c8ccccc8)cc(=O)c67)c(OC)cc5N(C)[C@@H]4[C@](O)(C(=O)OC)[C@H]1OC(C)=O)[C@H]32
active: HT29 colon 1.38% | U251 CNS -3.12% | LOX IMVI melanoma 7.97%
inactive: HCT-15 colon 34.7% | SNB-75 CNS 82.5% | SNB-19 CNS 58.5% | PC-3 prostate 23% | SK-MEL-5 melanoma 103% | UACC-62 melanoma 93.8% | SK-MEL-28 melanoma 112% | SK-MEL-2 melanoma 85.1% | EKVX NSCLC 56.8% | SN12C renal 49.4% | UO-31 renal 75.9% | TK-10 renal 42.8% | ACHN renal 85.4% | CAKI-1 renal 46.8% | A498 renal 58.6% | CCRF-CEM leukemia 13.6% | MOLT-4 leukemia 13.1%

CCN(CC)CCSCCCNc1c(C)cnc2cc(Cl)ccc12
inactive: HCT-15 colon 76.7% | HT29 colon 54.9% | SNB-75 CNS 85.4% | SNB-19 CNS 104% | U251 CNS 84% | PC-3 prostate 85.1% | SK-MEL-5 melanoma 75.3% | UACC-62 melanoma 93.9% | LOX IMVI melanoma 79.5% | SK-MEL-28 melanoma 87% | SK-MEL-2 melanoma 143% | EKVX NSCLC 87.4% | SN12C renal 82.7% | UO-31 renal 54.9% | TK-10 renal 118% | ACHN renal 94.6% | CAKI-1 renal 90.5% | A498 renal 71.4% | CCRF-CEM leukemia 80.6% | MOLT-4 leukemia 70.4%

CC(C)CN(C(=O)c1ccc(Cl)cc1)c1c(N)n(CC(C)C)c(=O)[nH]c1=O
inactive: HCT-15 colon 111% | HT29 colon 111% | SNB-75 CNS 88.4% | SNB-19 CNS 96.6% | U251 CNS 98.8% | PC-3 prostate 89.8% | SK-MEL-5 melanoma 37.6% | UACC-62 melanoma 88.7% | LOX IMVI melanoma 102% | SK-MEL-28 melanoma 107% | SK-MEL-2 melanoma 96.4% | EKVX NSCLC 106% | SN12C renal 87.8% | UO-31 renal 98.2% | TK-10 renal 125% | ACHN renal 101% | CAKI-1 renal 50.2% | A498 renal 108% | CCRF-CEM leukemia 93.1% | MOLT-4 leukemia 97.2%

C[C@@H]1CN(Cc2ccc(/C=C/c3n[nH]c4ccc5nc(-c6cn[nH]c6C(F)(F)F)c6c(c5c34)CCCC6)cc2)C[C@H](C)O1
inactive: SNB-19 CNS 57.1% | U251 CNS 46.1% | PC-3 prostate 22.7% | SK-MEL-5 melanoma 40.3% | UACC-62 melanoma 44.3% | SK-MEL-28 melanoma 40.6% | SK-MEL-2 melanoma 57.6% | EKVX NSCLC 32.4% | SN12C renal 12.6% | TK-10 renal 32.5% | ACHN renal 10.8% | CCRF-CEM leukemia 15.4% | MOLT-4 leukemia 12.6%
active: HCT-15 colon 7.35% | HT29 colon 7.17% | SNB-75 CNS -4.9% | LOX IMVI melanoma 8.23% | UO-31 renal 4.93% | CAKI-1 renal 1.97% | A498 renal 3.16%

CC(=O)N1N=C(c2cccc(Nc3ccncc3)c2)CC1c1ccccc1 (stereo not given)
inactive: HCT-15 colon 82.8% | HT29 colon 33.2% | SNB-75 CNS 53.3% | SNB-19 CNS 91.8% | U251 CNS 72.9% | PC-3 prostate 75.9% | SK-MEL-5 melanoma 82% | UACC-62 melanoma 86.7% | LOX IMVI melanoma 90.9% | SK-MEL-28 melanoma 86.5% | SK-MEL-2 melanoma 100% | EKVX NSCLC 83.9% | SN12C renal 81.7% | UO-31 renal 80.6% | TK-10 renal 99.5% | ACHN renal 94.6% | CAKI-1 renal 77.2% | A498 renal 70% | CCRF-CEM leukemia 84.1% | MOLT-4 leukemia 81.4%

O=C(Nc1ccc(Cl)cc1)Nc1ccc(Cl)c(Cl)c1
inactive: HT29 colon 28.6% | SNB-75 CNS 51.7% | SNB-19 CNS 15.9% | SK-MEL-5 melanoma 24.1% | SK-MEL-28 melanoma 35.4% | SK-MEL-2 melanoma 13.3% | EKVX NSCLC 18.8% | TK-10 renal 12.5% | A498 renal 11.4%
active: HCT-15 colon 3.42% | U251 CNS 8.94% | PC-3 prostate 9.37% | UACC-62 melanoma 5.98% | LOX IMVI melanoma 7.43% | SN12C renal 6.47% | UO-31 renal 9.73% | ACHN renal -9.93% | CAKI-1 renal -1.31% | CCRF-CEM leukemia 6.06% | MOLT-4 leukemia 6.56%

Clc1cc(Cl)cc(N2N=C(c3cccc(Nc4ccncc4)c3)CC2c2ccc(Br)cc2)c1 (stereo not given)
active: HCT-15 colon -66.5% | HT29 colon -12.2% | U251 CNS -29.8% | LOX IMVI melanoma -88.4% | SK-MEL-28 melanoma -21.8% | CCRF-CEM leukemia -12.9% | MOLT-4 leukemia 3.97%
inactive: SNB-75 CNS 78.3% | SNB-19 CNS 85.8% | PC-3 prostate 33.3% | SK-MEL-5 melanoma 79% | UACC-62 melanoma 102% | SK-MEL-2 melanoma 99.2% | EKVX NSCLC 67.8% | SN12C renal 58.3% | UO-31 renal 52.1% | TK-10 renal 71.4% | ACHN renal 46.3% | CAKI-1 renal 48.2% | A498 renal 88.8%

NC(=O)c1ccc[n+](CC(=O)N2CCN(c3cc4c(cc3F)c(=O)c(C(=O)O)cn4C3CC3)CC2)c1
active: CCRF-CEM leukemia -25.2%
inactive: HCT-15 colon 81.8% | HT29 colon 99.3% | SNB-75 CNS 88.2% | SNB-19 CNS 92.6% | U251 CNS 88.4% | PC-3 prostate 88.9% | SK-MEL-5 melanoma 93.7% | UACC-62 melanoma 59.2% | LOX IMVI melanoma 43% | SK-MEL-28 melanoma 75.8% | SK-MEL-2 melanoma 95.9% | EKVX NSCLC 106% | SN12C renal 58% | UO-31 renal 74.3% | TK-10 renal 116% | ACHN renal 84.5% | CAKI-1 renal 96.9% | A498 renal 101% | MOLT-4 leukemia 26.6%

C[C@]12C[C@H]1CC[C@]1(C)[C@@H]2CC[C@@]23C[C@H](CC[C@H]21)[C@@](O)(CO)C3
inactive: HCT-15 colon 88.6% | HT29 colon 100% | SNB-75 CNS 105% | SNB-19 CNS 95.4% | U251 CNS 103% | PC-3 prostate 88.9% | SK-MEL-5 melanoma 97.7% | UACC-62 melanoma 76.2% | LOX IMVI melanoma 93.6% | SK-MEL-28 melanoma 105% | SK-MEL-2 melanoma 104% | EKVX NSCLC 74.8% | SN12C renal 92% | UO-31 renal 84% | TK-10 renal 100% | ACHN renal 107% | CAKI-1 renal 85.9% | A498 renal 92.9% | CCRF-CEM leukemia 86.4% | MOLT-4 leukemia 96%
